These results are taken from PubChem BioAssay (EPA / NIEHS).

The source made the active and inactive calls. Rule for the calls: active = hit-call score of the fitted dose curve at least 0.9, where 1 is the maximum; inactive = score below 0.9.

Broadly, the AC50 is the concentration at which the activity in the assay is half-maximal.

Common to all, as to conditions: mRNA level, 48 h; actives raise or lower the signal
Read-out in assay [1]: Bcl-2 (BID) gene, BID (gene 637)
The assay can be described thus: LTEA_HepaRG_BID: Life Technologies and Expression Analysis (LTEA) Assay for Bcl-2 (BID) gene using HepaRG (AID 2283476). In a few lines: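 HepaRG, 48 h exposure, 8-pt half-log series, top 100 uM, 0.5% DMSO vehicle, duplicates. Readout: BID mRNA by TaqMan qRT-PCR; housekeeping-normalized; bidirectional curve fit vs DMSO baseline.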

Read-out in assay [2]: Caspase-3 (Homo sapiens) (UniProt P42574)
In words: LTEA_HepaRG_CASP3: Life Technologies and Expression Analysis (LTEA) Assay for cysteine-aspartic acid protease (CASP3) using HepaRG (AID 2283477). In a few lines: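 HepaRG, 48 h exposure, 8 conc. (top 100 uM, half-log steps, duplicate), 0.5% DMSO vehicle; qRT-PCR of CASP3 transcript, housekeeping-normalised (ACTB/GAPDH/POLR2A); bidirectional curve fit vs DMSO baseline.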

Read-out in assay [3]: Cytochrome P450 (CYP24A1), CYP24A1 (gene 1591)
The assay can be described thus: LTEA_HepaRG_CYP24A1: Life Technologies and Expression Analysis (LTEA) Assay for Cytochrome P450 (CYP24A1) using HepaRG (AID 2283478). The procedure, abridged:
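qRT-PCR read-out: CYP24A1 transcript levels normalized to three housekeeping genes, bidirectional curve fits against 0.5% DMSO baseline. Human HepaRG cells treated 48 h with chemicals at eight concentrations from 100 uM in half-log steps.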

Read-out in assay [4]: Cytochrome P450 (CYP1A2), CYP1A2 (gene 1544)
In words: LTEA_HepaRG_CYP1A2: Life Technologies and Expression Analysis (LTEA) Assay for Cytochrome P450 (CYP1A2) using HepaRG (AID 2283479). The procedure, abridged: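 HepaRG, 48 h exposure, top 100 uM, half-log 8-pt, 0.5% DMSO vehicle, duplicates. Readout: TaqMan qRT-PCR of CYP1A2 mRNA, housekeeping-normalized (ACTB/GAPDH/POLR2A). Gain/loss fit relative to DMSO baseline.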

Read-out in assay [5]: cysteine-aspartic acid protease (CASP8), CASP8 (gene 841)
The assay can be described thus: LTEA_HepaRG_CASP8: Life Technologies and Expression Analysis (LTEA) Assay for cysteine-aspartic acid protease (CASP8) using HepaRG (AID 2283480). In a few lines: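 qRT-PCR readout of CASP8 mRNA, normalized to three housekeeping genes, after 48 h chemical exposure of HepaRG cells; 8-point half-log series, top 100 uM, 0.5% DMSO vehicle. Bidirectional curve fitting against DMSO baseline.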

Read-out in assay [6]: Cytochrome P450 (CYP2B6), CYP2B6 (gene 1555)
In words: LTEA_HepaRG_CYP2B6: Life Technologies and Expression Analysis (LTEA) Assay for Cytochrome P450 (CYP2B6) using HepaRG (AID 2283481). The procedure, abridged:
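Read-out is CYP2B6 mRNA by TaqMan qRT-PCR, normalized to three housekeeping genes and fitted bidirectionally against 0.5% DMSO baseline. Human HepaRG cells received test chemicals for 48 h, top concentration 100 uM, half-log dilutions.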

Read-out in assay [7]: Cytochrome P450 2C19 (Homo sapiens) (UniProt P33261)
In words: LTEA_HepaRG_CYP2C19: Life Technologies and Expression Analysis (LTEA) Assay for CYP2C19 using HepaRG (AID 2283482). The procedure, abridged:
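HepaRG, 48 h chemical exposure, 8-pt half-log series from 100 uM in 0.5% DMSO, duplicates. Readout: CYP2C19 mRNA by TaqMan qRT-PCR, housekeeping-normalized. Bidirectional fit vs DMSO baseline; phenobarbital 1mM as induction control.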

Read-out in assay [8]: CYP2C8 (gene 1558)
In words: LTEA_HepaRG_CYP2C8: Life Technologies and Expression Analysis (LTEA) Assay for CYP2C8 using HepaRG (AID 2283483). The procedure, abridged:
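HepaRG (human liver line), 48 h chemical exposure, 8-pt half-log series from 100 uM, 0.5% DMSO vehicle. Readout: CYP2C8 transcript by qRT-PCR, housekeeping-normalized. Bidirectional fit vs DMSO baseline.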

Read-out in assay [9]: CYP2C9 (gene 1559)
In words: LTEA_HepaRG_CYP2C9: Life Technologies and Expression Analysis (LTEA) Assay for CYP2C9 using HepaRG (AID 2283484). In a few lines: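 HepaRG, 48 h dosing, 8-pt half-log series, top 100 uM, 0.5% DMSO vehicle. Read-out: CYP2C9 transcript by TaqMan qRT-PCR, housekeeping-normalized (ACTB/GAPDH/POLR2A). Gain or loss fitted vs DMSO baseline.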

Read-out in assay [10]: CYP2E1 (gene 1571)
The assay can be described thus: LTEA_HepaRG_CYP2E1: Life Technologies and Expression Analysis (LTEA) Assay for CYP2E1 using HepaRG (AID 2283485). The procedure, abridged:
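CYP2E1 transcript was measured by TaqMan qRT-PCR in human HepaRG cultures after 48 h chemical exposure (top 100 uM, half-log steps, 0.5% DMSO vehicle). Housekeeping-gene normalization; gain or loss fitted relative to DMSO baseline.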

Read-out in assay [11]: CYP4A11 (gene 1579)
In words: LTEA_HepaRG_CYP4A11: Life Technologies and Expression Analysis (LTEA) Assay for CYP4A11 using HepaRG (AID 2283486). The procedure, abridged: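 CYP4A11 transcript levels were quantified by TaqMan qRT-PCR after HepaRG human liver cells were treated for 48 hours with test chemicals (top 100 uM, half-log dilutions, 0.5% DMSO). Gain or loss of signal was fitted relative to DMSO.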

Read-out in assay [12]: Cytochrome P450 3A4 (Homo sapiens) (UniProt P08684)
The assay can be described thus: LTEA_HepaRG_CYP3A4: Life Technologies and Expression Analysis (LTEA) Assay for CYP3A4 using HepaRG (AID 2283487). The procedure, abridged: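 CYP3A4 transcript measured by TaqMan qRT-PCR and normalized to three housekeeping genes after 48 h chemical exposure of human HepaRG cells. Top concentration 100 uM, half-log steps, 0.5% DMSO vehicle; gain or loss fitted against DMSO baseline.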

Read-out in assay [13]: Pro-epidermal growth factor (Homo sapiens) (UniProt P01133)
The assay can be described thus: LTEA_HepaRG_EGF: Life Technologies and Expression Analysis (LTEA) Assay for Epidermal growth factor (EGF) using HepaRG (AID 2283489). In a few lines: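 qRT-PCR readout of EGF transcript after 48 h chemical exposure of HepaRG cells; eight concentrations from 100 uM down in half-log steps, duplicate wells, 0.5% DMSO vehicle. Bidirectional curve fitting against DMSO baseline.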

Read-out in assay [14]: Ezrin (EZR), EZR (gene 7430)
In words: LTEA_HepaRG_EZR: Life Technologies and Expression Analysis (LTEA) Assay for Ezrin (EZR) using HepaRG (AID 2283491). The procedure, abridged:
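HepaRG, 48 h chemical exposure, 8-pt half-log series from 100 uM, 0.5% DMSO vehicle, duplicates. Read-out: EZR mRNA by TaqMan qRT-PCR (Fluidigm array), housekeeping-normalized; bidirectional curve fit vs DMSO baseline.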

Read-out in assay [15]: CYP3A5 (gene 1577)
The assay can be described thus: LTEA_HepaRG_CYP3A5: Life Technologies and Expression Analysis (LTEA) Assay for CYP3A5 using HepaRG (AID 2283493). The procedure, abridged:
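qRT-PCR read-out: CYP3A5 transcript in HepaRG lysates, housekeeping-normalized (ACTB/GAPDH/POLR2A), fitted bidirectionally against 0.5% DMSO baseline. Exposure 48 h, eight half-log concentrations up to 100 uM, duplicates.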

Read-out in assay [16]: Fatty Acid-Binding Protein 1 (FABP1), FABP1 (gene 2168)
In words: LTEA_HepaRG_FABP1: Life Technologies and Expression Analysis (LTEA) Assay for Fatty Acid-Binding Protein 1 (FABP1) using HepaRG (AID 2283494). The procedure, abridged: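 qRT-PCR readout of FABP1 transcript (normalized to three housekeeping genes) after 48 h chemical exposure of HepaRG cells; eight concentrations, half-log steps, max 100 uM, 0.5% DMSO vehicle; gain or loss fitted relative to DMSO baseline.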

Read-out in assay [17]: Cytochrome P450 4A22 (Homo sapiens) (UniProt Q5TCH4)
In words: LTEA_HepaRG_CYP4A22: Life Technologies and Expression Analysis (LTEA) Assay for Cytochrome P450 4A22 (CYP4A22) using HepaRG (AID 2283495). The procedure, abridged: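 HepaRG, 48 h post-plating -> serum-free induction medium; dosed 48 h, duplicate, 8 conc. (100 uM top, half-log), 0.5% DMSO. Readout: CYP4A22 mRNA by qRT-PCR, ACTB/GAPDH/POLR2A normalization; gain/loss fit relative to DMSO.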

Read-out in assay [18]: Cytochrome P450 3A7 (Homo sapiens) (UniProt P24462)
The assay can be described thus: LTEA_HepaRG_CYP3A7: Life Technologies and Expression Analysis (LTEA) Assay for CYP3A7 using HepaRG (AID 2283492). The procedure, abridged: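 CYP3A7 transcript levels were read by TaqMan qRT-PCR on Fluidigm arrays after 48 h chemical exposure of human HepaRG cells, with housekeeping-gene normalisation. Eight half-log concentrations up to 100 uM in 0.5% DMSO were tested in duplicate.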

Cytochrome P450 3A4 (Homo sapiens), sequence (P08684 whole entry, looked up): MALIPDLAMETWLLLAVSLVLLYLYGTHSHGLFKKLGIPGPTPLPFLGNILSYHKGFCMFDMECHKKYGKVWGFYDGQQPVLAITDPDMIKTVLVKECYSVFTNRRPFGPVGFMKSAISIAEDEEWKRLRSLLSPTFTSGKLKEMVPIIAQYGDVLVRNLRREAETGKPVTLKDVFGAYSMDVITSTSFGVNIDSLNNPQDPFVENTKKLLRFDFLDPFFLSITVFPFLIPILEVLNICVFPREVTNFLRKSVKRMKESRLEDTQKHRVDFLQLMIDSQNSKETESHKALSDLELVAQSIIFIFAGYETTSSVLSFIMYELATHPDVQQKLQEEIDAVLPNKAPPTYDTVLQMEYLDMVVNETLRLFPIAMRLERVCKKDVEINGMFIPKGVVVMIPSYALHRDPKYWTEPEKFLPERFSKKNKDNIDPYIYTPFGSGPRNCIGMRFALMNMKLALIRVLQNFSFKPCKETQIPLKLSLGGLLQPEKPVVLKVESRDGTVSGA
Cytochrome P450 2C19 (Homo sapiens), sequence (P33261 whole entry, looked up): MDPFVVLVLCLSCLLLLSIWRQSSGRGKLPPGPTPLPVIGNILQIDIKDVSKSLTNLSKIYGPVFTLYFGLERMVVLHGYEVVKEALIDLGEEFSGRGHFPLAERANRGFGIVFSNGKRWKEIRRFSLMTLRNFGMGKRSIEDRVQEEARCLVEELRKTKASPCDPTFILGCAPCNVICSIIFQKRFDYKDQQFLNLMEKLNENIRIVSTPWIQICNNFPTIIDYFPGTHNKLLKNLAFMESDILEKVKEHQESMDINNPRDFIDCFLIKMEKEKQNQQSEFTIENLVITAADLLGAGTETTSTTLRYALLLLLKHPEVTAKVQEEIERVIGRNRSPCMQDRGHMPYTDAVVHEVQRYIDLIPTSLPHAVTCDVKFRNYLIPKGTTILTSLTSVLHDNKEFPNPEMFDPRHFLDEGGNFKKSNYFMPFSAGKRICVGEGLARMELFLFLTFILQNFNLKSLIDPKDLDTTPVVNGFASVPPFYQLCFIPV
Caspase-3 (Homo sapiens), sequence (P42574 whole entry, looked up): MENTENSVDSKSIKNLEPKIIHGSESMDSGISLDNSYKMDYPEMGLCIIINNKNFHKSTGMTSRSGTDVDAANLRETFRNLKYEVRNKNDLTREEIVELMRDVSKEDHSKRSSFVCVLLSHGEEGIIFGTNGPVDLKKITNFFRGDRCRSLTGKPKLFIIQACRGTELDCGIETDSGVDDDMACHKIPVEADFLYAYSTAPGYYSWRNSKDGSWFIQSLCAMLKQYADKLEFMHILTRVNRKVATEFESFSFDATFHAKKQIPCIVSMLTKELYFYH
Cytochrome P450 3A7 (Homo sapiens), sequence (P24462 whole entry, looked up): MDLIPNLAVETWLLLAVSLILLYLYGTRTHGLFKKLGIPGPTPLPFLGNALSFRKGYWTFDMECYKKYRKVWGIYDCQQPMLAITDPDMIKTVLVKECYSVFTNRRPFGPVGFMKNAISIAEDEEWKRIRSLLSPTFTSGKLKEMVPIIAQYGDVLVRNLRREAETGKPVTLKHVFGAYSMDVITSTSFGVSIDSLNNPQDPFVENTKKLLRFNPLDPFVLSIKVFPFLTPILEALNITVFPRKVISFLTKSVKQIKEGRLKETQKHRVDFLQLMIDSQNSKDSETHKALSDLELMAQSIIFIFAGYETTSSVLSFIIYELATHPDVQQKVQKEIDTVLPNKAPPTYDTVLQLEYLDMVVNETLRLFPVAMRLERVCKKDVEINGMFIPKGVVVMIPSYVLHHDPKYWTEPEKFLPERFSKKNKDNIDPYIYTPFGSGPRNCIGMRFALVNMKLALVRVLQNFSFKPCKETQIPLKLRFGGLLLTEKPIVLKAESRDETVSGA

For `OC(c1ccc(Cl)cc1)(c1ccc(Cl)cc1)C(Cl)(Cl)Cl`, the AC50 in assay [1] is 85 µM (active); in assay [2] it was 50 µM (active); in [5], 50 µM (active); in [6], 11.8 µM (active); in assay [7], 85.2 µM (active); in assay [8], 80.6 µM (active). In addition, the AC50 was 81.6 µM (active) in assay [9]; 50 µM (active) in assay [10]; 65.4 µM (active) in [11]; 87.6 µM (active) in assay [12]; 50 µM (active) in [15]; 63.2 µM (active) in assay [16]. Further, the outcome in assay [3], in assay [4], in assay [13], in assay [14] and in [17] was inactive.

With `COC(=O)NC(=S)Nc1ccccc1NC(=S)NC(=O)OC`, the molecule was called inactive in assay [1], in assay [2], in assay [3], in assay [5], in assay [8] and in [9]. Besides, the outcome in [11], in [13], in assay [14], in assay [15], in assay [16] and in [17] was inactive. For the same molecule, the AC50 in assay [4] was 39 µM (active); in assay [6] it was 9.55 µM (active); in [7], 13.7 µM (active); in assay [10], 26.8 µM (active); in assay [12] it was 6.29 µM (active).

With `CCCC(=NOCC)C1=C(O)CC(CC(C)SCC)CC1=O` (stereo unspecified), the molecule was called inactive in [1], in assay [2], in assay [3], in assay [4], in assay [5] and in [8]. For the same molecule, the molecule was classed as inactive in [9], in assay [11], in assay [13], in [14], in assay [15] and in assay [16]. Moreover, in assay [17], the outcome was inactive. The AC50 in [6] is 46.2 µM (active); in assay [7], 29.6 µM (active); in assay [10], 50.2 µM (active); in assay [12] it was 28.4 µM (active).

Consider `COC(=O)NS(=O)(=O)c1ccc(N)cc1`, for which the outcome in [1], in assay [2], in [3], in assay [4], in assay [5] and in assay [6] was inactive. Besides, the call in assay [7], in assay [8], in [9], in assay [10], in [11] and in [12] was inactive. The outcome in assay [13], in [14], in assay [18], in assay [15], in [16] and in assay [17] was inactive.

Turning to `CCOc1cc(C(C)(C)C)ccc1C1COC(c2c(F)cccc2F)=N1` (stereo unspecified), the call in [1], in assay [2], in assay [3], in assay [4], in assay [5] and in [9] was inactive. Also, the outcome in assay [13], in assay [14] and in [15] was inactive. In addition, the AC50 was 8.33 µM (active) in assay [6]; 8.34 µM (active) in assay [7]; 7.92 µM (active) in [8]; 18.7 µM (active) in assay [10]; 57.4 µM (active) in [11]; 4.8 µM (active) in [12]. The values for the AC50 in assay [16] and in assay [17] were 6.69 µM (active) and 33 µM (active), respectively.
